The full list was thinned out, with hits kept by preference.
KDM5B inhibitor – Primary screen for KDM5B Histone Demethylases FDH-coupled qHTS | Potency, µM (titrated, usually from 57.7 µM), usual class: inhibitors | KDM5B demethylase, FDH-coupled NADH fluorescence (FDH is formaldehyde dehydrogenase) | hit rate 2.6% among 220,000; active means well fitted inhibition curve with a large enough effect; further: 0% is about no effect; nearly all actives have a fitted effect of over 70% in size
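Here, H3K4me3 peptide (12.5 µM in substrate mix) is demethylated by KDM5BΔAP, 200 nM final, after 10 min compound exposure. Formaldehyde product is coupled through FDH (0.25 U/mL in mix) to NADH fluorescence; 30-min ΔRFU feeds dose-response curves.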
Starred values were filed as active, the others as inactive; i = inactive; ! = not confirmed by another sample. Potency means the concentration at half of the fitted maximal effect.

SMILES | KDM5B inhibitor
CCN1CCC2(CCC1=O)CN(c1ncnc3c1CCC3)CCN2C (stereo not drawn) | i
CCN(C(=O)CC1COc2ccc(C(=O)N(C)C)cc2N1C)C1CCOCC1 (stereo not drawn) | i
CCN1C(=O)CCN(Cc2cccc(OC(F)(F)F)c2)CC12CCOCC2 | i
O=C1CCN(Cc2ccncc2)CCCC(C(=O)NCCCN2CCCc3ccccc32)CCN1 (stereo not drawn) | 14.1µM*
COc1cc(Cl)c(C)cc1NC(=O)CN1C(=O)C(c2ccccc2)=NC12CCCC2 | i
CC(=O)Nc1cc(NC(C)=O)cc(C(=O)NCC2CCCCC2)c1 | i
CCOC(=O)c1ccccc1NC(=O)Cn1ccn2nc(-c3ccc(OCC)cc3)cc2c1=O | i
C/C(=N\NC(=S)NCc1ccccc1)C(C)C | i
Cc1nc(SCC(=O)N(Cc2ccc(F)cc2)C2CCCCC2)sc1CC(N)=O | i
COc1ccc(CN2CCC3(CC2)CNC(=O)c2ccccc2O3)cc1 | i
NCc1ccc(-c2cccc(Cl)c2)cc1 | i
CN(Cc1ccc(Cl)c(Cl)c1)C(=O)c1ccc2c(c1)CCCN2S(C)(=O)=O | i
CCC(CC)C(=O)N1N=C(c2cccc(OC)c2)CC1c1ccc2nccnc2c1 (stereo not drawn) | i
O=C(CCc1ccccc1)NC1CCN(c2ccccc2S(=O)(=O)C(F)(F)F)CC1 | i
Cc1c(C)n(Cc2ccccn2)c2ncnc(NCc3ccccn3)c12 | i
Cn1c(Cn2cccn2)nnc1C1CC(NC(=O)c2sccc2N)C1 (stereo not drawn) | 15.8µM*!
CN1CCC2(C1)CN(CC1CC1)c1ccc(C(=O)NC3COC3)cc12 (stereo not drawn) | 35.5µM*
Cc1nn2c(c1-c1ccccc1N1CCCC1)N(C(=O)C1CCOCC1)CCC2 | 28.2µM*
CC(=O)Nc1ccc2nnc(-c3ccc(C(=O)N4CCCCCC4)cc3)n2c1 | 14.1µM*
O=C(NCCc1ccncc1)c1ccc(-c2nnc3ccc(NC(=O)C4CCC4)cn23)cc1 | 28.2µM*
O=C(N1CCC(c2ccccc2)CC1)C1(c2ccc(Cl)cc2)CCOCC1 | i
Cc1cc(C[C@@H]2COC[C@@H]2NC(=O)CCc2nc(-c3ccccc3C)no2)on1 | i
CCOc1ccccc1C(=O)N1CCc2[nH]nc(C(=O)NCCCc3ccccc3)c2C1 | i
COc1ccccc1-c1cc(N2CCN(c3ccccn3)CC2)c2onc(C)c2n1 | i
CCN(CC)C(=O)c1cccc(NC(=O)c2cc(S(=O)(=O)NCc3ccccc3)ccc2C)c1 | i
SMILES | KDM5B inhibitor
Cc1cccc(OC(C)C(=O)NOCc2ccccc2)c1C (stereo not drawn) | i
Cc1cc(C)c(OCC(=O)Nc2nonc2-c2ccccc2)c(C)c1 | i
O=C(NC1CCCCC1)C1CN(S(=O)(=O)c2ccccc2Cl)CC12CCOCC2 (stereo not drawn) | i
COc1cc(=O)n(-c2ccccc2C)nc1C(=O)NCc1ccc2c(c1)OCO2 | i
COCC[C@]1(O)CCN(C(=O)c2ccc(Cl)cc2F)C[C@H]1C | i
Cc1cc(Cl)ccc1NC(=O)N1CCCC(Cn2cnc3cccnc32)C1 (stereo not drawn) | i
COC(=O)c1c(NC(=O)c2c(-c3c(Cl)cccc3Cl)noc2C)sc(C)c1C | i
CCn1c(=O)c2ccnn2c2ccc(C(=O)NCCCOC(C)C)cc21 | 31.6µM*
N#Cc1ccc(CN2CCC3(CC2)COc2ccccc2C(=O)N3)cc1 | i
O=C(NCc1ccc2c(c1)OCO2)C1NCCc2[nH]cnc21 (stereo not drawn) | i
O=C(CCn1ccn2nc3c(c2c1=O)CCCC3)Nc1cccc(C(F)(F)F)c1 | i
Cc1nn(C)c(C(=O)N[C@H]2CCOC[C@H]2C2CCOCC2)c1Cl | i
O=C1Nc2ccccc2OCC12CCN(Cc1ccc(OC(F)(F)F)cc1)CC2 | i
O=c1c2c3c(sc2ncn1-c1ccc(Br)cc1)CCCC3 | i
Cn1ccnc1-c1cn(Cc2scnc2-c2ccccc2)nn1 | i
Cc1nc(C(=O)N2CCC(c3n[nH]c(=O)n3Cc3ccccc3)CC2)c(C)o1 | i
CCc1ccc(/C=C2\N=C(SC)SC2=O)cc1 | i
CC(C)CNC(=O)c1ccc2c(c1)C1(CCCN(CC3CC3)C1)CN2C (stereo not drawn) | 35.5µM*
O=C1OCCN1C1CCN(Cc2ccc(C(F)(F)F)cc2)CC1 | i
CCn1c(CO)nnc1C1CC(NC(=O)c2sccc2N)C1 (stereo not drawn) | 11.2µM*
O=C(Cc1cccs1)N1CCCN(c2cc(-c3ccc(Br)cc3)[nH]n2)CC1 | i
CCCNC(=O)CC1COc2ccc(C(=O)NCCOC)cc2N1C (stereo not drawn) | 28.2µM*
CN1CC2(CCN(Cc3ccccn3)CC2)CC1C(=O)N1CCOCC1 (stereo not drawn) | 20µM*
CC(C)OCCCNC(=O)c1ccc(Cn2c(=O)c3cccn3c3cccnc32)cc1 | i
Cn1nccc1CN1CCC2(CC1)CNC(=O)c1ccccc1O2 | i
SMILES | KDM5B inhibitor
COc1ccc(CCNCCc2ccc(OC)cc2)cc1 | i
COC[C@@H]1CN(S(=O)(=O)c2cnc[nH]2)C[C@H]1c1ccccn1 | i
O=C(/C=C/c1ccccc1OC(=O)c1cccs1)c1cc2ccccc2o1 | i
CC(=O)N1CCN(S(=O)(=O)c2ccc(C)c3ncccc23)CC1 | i
N#Cc1ccccc1CNc1cc(Cl)ccc1Cl | i
Cc1ccnc(NC(=O)C2CC(=O)N(Cc3ccccc3)C2)c1 (stereo not drawn) | i
CC(C)CN1C(=O)c2cccn2CC1CNC(=O)c1ccc(F)cc1 (stereo not drawn) | i
COc1ccc(-c2noc(-c3cccn3CC(=O)Nc3cccc(C)c3)n2)cc1F | i
CN(C)C(=O)CN(C)C(=O)Cn1c(=O)c2c(ncn2Cc2ccco2)n(Cc2ccccc2)c1=O | i
CC(=O)N1CCCC1C(=O)Nc1ccc(-c2nc3ccccc3o2)cc1 (stereo not drawn) | 28.2µM*
COc1ccc(-c2ccnc(N[C@H]3CO[C@H]4[C@@H]3OC[C@@H]4NS(=O)(=O)c3ccc(C)cc3)n2)cc1 | i
Cn1cnnc1-c1nn(C)c2c1CN(C(=O)c1n[nH]c3ccccc13)CC2 | i
CN(C)C(=O)c1ccc2c(c1)N(C)C(CC(=O)NC(C)(C)c1ccccc1)CO2 (stereo not drawn) | i
CCNC(=O)c1ccc(CNC(=O)OC(C)(C)C)cc1 | i
N#CCCN1CCN(c2ccc(NS(=O)(=O)c3ccccc3Cl)cc2C(=O)O)CC1 | i
CCCC(=O)NC1CCN(Cc2nnnn2-c2ccccc2)CC1 | i
O=C(Nc1cccc(C(F)(F)F)c1)O[C@@H]1CO[C@H]2[C@@H]1OC[C@@H]2n1nnnc1SC1CCCC1 | i
CC(C)N1C(=O)C2(CCCC2)C1C(=O)NCc1ccc(N2CCOCC2)cc1 (stereo not drawn) | i
COc1cc(NC(=O)Nc2ccc(F)c(-c3nnc(-c4ccccc4)o3)c2)cc(OC)c1OC | i
CC(=O)Nc1ccc(CC(=O)N2CCC3(CCC(=O)N(Cc4ccccc4)CC3)CC2)cc1 | i
CCc1cccc2c(C(=O)CSc3nnc(C)s3)c[nH]c12 | i
Cc1ccc(C(=O)N2CCN(c3nnc4ccccn34)CC2)cc1C | 25.1µM*
Cc1ccc(C(=O)N2CCCC3(CNc4ccccc4[S+](=O)([O-])N3)C2)cc1 (stereo not drawn) | i

High-throughput results deposited in PubChem BioAssay by National Center for Advancing Translational Sciences (NCATS).
